Two compounds from PubChem BioAssay AID1159580 (chemical genetic matrix, 2015) can be followed below.

In all, about 5,500 compounds went through this assay and about 2,000 (36%) were called active. Roughly 18% stayed inconclusive and do not appear here. The list shows a part of the results. Unmarked numbers belong to inactive results. No stated cut-off is given here; in the data, active means normalized growth mostly below about 0.91 (no sharp cut-off); inconclusive means no clear call, values can overlap the other calls; inactive means mostly above about 0.92.

This experiment is described as follows: chemical genetic growth profiling, strain panel (AID 1159580).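 Further: tested at 20 µM; growth read once vehicle control cultures reached saturation at 30 °C; 1 = growth at the plate median or of vehicle wells.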 Conditions: growth OD.
[1] abbreviates: S. cerevisiae deletion strains, locus YHR030C, strain SLT2, stronger effect = lower value.

With `CCCCCCCCCCc1ccc(-c2ccccc2)cc1`, the normalized growth reads like this: (S. cerevisiae deletion strains, locus YAL013W, strain DEP1, stronger effect = lower value) 0.982; (S. cerevisiae deletion strains, locus YBR229C, strain ROT2, stronger effect = lower value) 1.01; (S. cerevisiae deletion strains, locus YDL101C, strain DUN1, stronger effect = lower value) 0.99; (S. cerevisiae deletion strains, locus YDR150W, strain NUM1, stronger effect = lower value) 0.976; (S. cerevisiae deletion strains, locus YEL061C, strain CIN8, stronger effect = lower value) 0.988; (S. cerevisiae deletion strains, locus YGR078C, strain PAC10, stronger effect = lower value) 0.988. The normalized growth under setting [1] is 0.769; the normalized growth (S. cerevisiae deletion strains, locus YHR087W, strain rtc3, stronger effect = lower value) was 1.09; the normalized growth (S. cerevisiae deletion strains, locus YJL187C, strain SWE1, stronger effect = lower value) was 1.01; the normalized growth (S. cerevisiae deletion strains, locus YJR043C, strain POL32, stronger effect = lower value) is 0.992; the normalized growth (S. cerevisiae deletion strains, locus YJR075W, strain HOC1, stronger effect = lower value) is 0.989; the normalized growth (S. cerevisiae deletion strains, locus YLR039C, strain RIC1, stronger effect = lower value) was 0.992. Besides, the normalized growth by setting is: (S. cerevisiae deletion strains, locus YLR058C, strain SHM2 (second series), stronger effect = lower value) 1.01; (S. cerevisiae deletion strains, locus YLR085C, strain ARP6, stronger effect = lower value) 0.845; (S. cerevisiae deletion strains, locus YLR262C, strain YPT6, stronger effect = lower value) 0.941; (S. cerevisiae deletion strains, locus YML094W, strain GIM5, stronger effect = lower value) 0.97; (S. cerevisiae deletion strains, locus YMR219W, strain ESC1, stronger effect = lower value) 0.998; (S. cerevisiae deletion strains, locus YMR263W, strain SAP30, stronger effect = lower value) 0.999. The normalized growth is 0.669 (S. cerevisiae deletion strains, locus YMR307W, strain GAS1, stronger effect = lower value); 1 (S. cerevisiae deletion strains, locus YNL153C, strain GIM3, stronger effect = lower value); 0.926 (S. cerevisiae deletion strains, locus YNL298W, strain CLA4 (second series), stronger effect = lower value); 0.974 (S. cerevisiae deletion strains, locus YNL322C, strain KRE1, stronger effect = lower value); 0.958 (S. cerevisiae deletion strains, locus YNR030W, strain Alg12, stronger effect = lower value); 1.06 (S. cerevisiae deletion strains, locus YPL055C, strain LGE1, stronger effect = lower value). In addition, the normalized growth runs as follows: (S. cerevisiae deletion strains, locus YPL241C, strain CIN2, stronger effect = lower value) 0.982; (S. cerevisiae deletion strains, locus YPR135W, strain CTF4, stronger effect = lower value) 0.897; (S. cerevisiae strains, strain wild type, stronger effect = lower value) 0.902 (active).
In the case of `OC[C@H]1O[C@H](OCCCc2ccc(O)cc2)[C@H](O)[C@@H](O)[C@@H]1O`, the normalized growth reads like this: under setting [1], 0.97; (S. cerevisiae deletion strains, locus YHR079C, strain IRE1, stronger effect = lower value) 0.993; (S. cerevisiae deletion strains, locus YJL095W, strain BCK1, stronger effect = lower value) 1; (S. cerevisiae deletion strains, locus YJR066W, strain TOR1, stronger effect = lower value) 0.93; (S. cerevisiae deletion strains, locus YLR113W, strain HOG1, stronger effect = lower value) 0.979; (S. cerevisiae deletion strains, locus YNL183C, strain NPR1, stronger effect = lower value) 0.933. For the same compound, the normalized growth is, setting by setting: (S. cerevisiae deletion strains, locus YOR231W, strain MKK1, stronger effect = lower value) 0.975; (S. cerevisiae deletion strains, locus YPL256C, strain CLN2, stronger effect = lower value) 0.968.
